The values that follow come from PubChem BioAssay AID743398 (Broad Institute, 2014).

Out of some 300,000 compounds screened, about 3,600 (1.2%) were called active. The entries come from a sample that favours actives as a whole. Values without a mark were called inactive. No stated cut-off is given here; in the data, active means activation above about 30% (passing the limit was not always enough); inconclusive means no clear call, values can overlap the other calls.

The assay can be described thus: activation of beta-catenin signaling reporter – cell-based, plate reader, single point, primary screen (AID 743398).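 Further: 0% = neutral control wells and 100% = positive control wells.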 As to conditions: Wnt/beta-catenin reporter cell assay, activator, at 9.35 µM, stronger effect = higher value.
For the compound `COc1ccc(OC)c(NC(=O)C2CCCN2S(=O)(=O)c2ccc3c(c2)CC(C)N3C(C)=O)c1` (stereo not drawn), the activation was -5.88%.
The value for `OC(c1ccccc1)c1nc(-c2cnc3ccccc3c2)cs1` (stereo not drawn) was 50.7% (active); that for `COC(=O)[C@@]12C[C@@H](CC(=O)N3CCC(c4ccccc4)CC3)C(=O)N(Cc3ccccc3)C1=CCC(C)(C)C2` was -3.58%; that for `Cc1ccc2nc(-c3ccc(NC(=O)c4cccnc4)cc3)oc2c1` was 4.47%.
As for `CCOc1ccc(C2C(C#N)=C(N)N(N(C)C)C3=C2C(=O)CCC3)cc1` (stereo not drawn), the activation is 6.29%.
On to `O=C(CNC(=O)c1ccc(F)cc1)c1ccccc1`, for which the activation was 12.3%.
Turning to `O=C(COC(=O)c1ccccc1)c1ccc2c(c1)OCCO2`, the activation is -3.49%.
The result for `Cn1nc(N)c2ncc(C(Cl)(Cl)Cl)nc21` reads -2.14%; that for `O=C1C(Sc2cccc(F)c2)=C[C@@]2(O)CC[C@@H](O)[C@]1(Sc1cccc(F)c1)[C@H]2O`, -1.51%; that for `COc1ccc(/C=N/Nc2ccccc2C(=O)O)cc1`, 42.5% (active).
The result for `O=C(NC1CCCCCCC1)c1cccs1` reads 9.38%; that for `O=C(NN=Cc1ccco1)C(=O)Nc1ccc(Cl)c([N+](=O)[O-])c1`, -3.58%.
The value for `COCOc1cccc(CN2CCC(C)(Oc3ccc(SC)cc3)C2)c1` (stereo not drawn) was 0.071%; that for `CN1CCN(c2ccc3c(c2)OC[C@H](Cc2ccccc2)NS3(=O)=O)CC1` was -3.42%.
With `O=C(c1ccc(N2CCOCC2)c([N+](=O)[O-])c1)N1CCN(c2ccccc2F)CC1`, the activation was -6.11%.
The value for `CC12CCC(=O)C=C1CCC1C2C(O)CC2(C)C1CCC2(O)C(O)CO` (stereo not drawn) was 3.61%.
The result for `CCc1nc2c(OCCOc3ccccc3)cccn2c1N(C)C(=O)c1cccs1` reads -2.69%.
Take `COc1ccc2nc(-c3ccccn3)ccc2c1`: the activation was 1.79%.
The result for `COc1cccc(CNC(=O)[C@H]2CCCN2C(=O)[C@H]2CCCN2C(=O)c2cc(F)cc(F)c2)c1` reads -1.85%.
The value for `CCOC(=O)C1=C(CC)Nc2ccccc2N=C1N` was 38.3% (active); that for `O=C(NCCCN1CCOCC1)c1cc(-c2ccccc2F)no1` was 3.67%.
The value for `O=C(N/N=C/c1cccc([N+](=O)[O-])c1)c1ccncc1` was -0.352%.
As for `COC(=O)c1ccc(SCc2ccccc2)nc1`, the activation was 51.6% (active).
The result for `Cc1cc2c(cc1C)N1C(=O)c3cc4ccccc4cc3NC(=O)C1C(=O)N2` (stereo not drawn) reads -1.58%; that for `COC(=O)[C@@]12C[C@@H](CC(=O)NCCCCc3ccccc3)C(=O)N(Cc3ccccc3)C1=CCC(C)(C)C2`, -3.6%; that for `O=C(NNC(=O)C1CCCC1)c1ccc(F)cc1`, -1.64%.
The value for `COc1ccccc1N(C(=O)Cn1nnc2ccccc21)C(C(=O)NCc1ccco1)c1ccc(C)o1` (stereo not drawn) was -2.2%.
The value for `O=C(C(=O)N1CCC(CNC(=O)c2cccnc2Cl)CC1)c1cccs1` was 2.94%.
With `COc1cc(Cl)ccc1OCc1cc(C(=O)N2CC[C@@H]3CCCC[C@H]3C2)no1`, the activation was 18.3%.
The value for `O=C1c2ccccc2NC(c2ccccn2)N1NS(=O)(=O)c1ccccc1` (stereo not drawn) was 31% (active); that for `Cc1ccc(S(=O)(=O)N2C[C@]3(O)C[C@@H]4C(=O)N(c5ccccc5)C(=O)[C@@H]4C[C@]3(OC(=O)NC3CC3)C2)cc1` was -1.31%.
The result for `CC(=O)Nc1cccc(-c2csc(Nc3cccc(C)n3)n2)c1` reads 26.8%; that for `CC(O)(c1cccc(F)c1)c1nc(-c2ccc3c(c2)OCO3)cs1` (stereo not drawn), -1.63%; that for `CCOC(=O)c1cn[nH]c1NC(=S)Nc1ccccc1`, 48.2% (active).
The result for `O=C(/C=C/c1cnc2ccccc2n1)NC1CCCCCC1` reads 49.2% (active).
Take `CCc1nc2c(OCCOc3ccccc3)cccn2c1N(C=O)Cc1ccc(OC)cc1`: the activation was -2.79%.
The value for `COc1ccccc1N1CCN(C(=O)Cn2nnc(-c3cccs3)n2)CC1` was -9.59%; that for `c1ccc2sc(NN=C3CCCC3)nc2c1` was 52.4% (active); that for `Cc1cc(Br)cn2c(Cc3ccccc3C(F)(F)F)c(-c3ccc(C#N)cc3)nc12` was -2.44%.
The value for `COC(=O)C1=C(C)N(Cc2cccc(C(F)(F)F)c2)C(=NCc2ccccc2)NC1c1ccc(Cl)cc1` (stereo not drawn) was -31.1%; that for `COCc1cc(=O)[nH]c(-c2ccc(C(F)(F)F)cc2)n1` was -1.39%.
The result for `CC(=O)C1=C(C)N(Cc2ccc(Cl)cc2)C(=S)NC1c1ccc(F)cc1` (stereo not drawn) reads -10%.
`CN1CCN(CCNC(=O)Nc2ccccc2[N+](=O)[O-])CC1`: the activation was -0.54%.
The result for `COc1ccc(-c2nnc(-c3ccc4ccccc4c3)o2)cc1` reads 3.21%.
The value for `COc1ccc(CN2C(=O)C(C)S/C2=N/N=C/c2ccco2)cc1` (stereo not drawn) was 39.6% (active).
The result for `CN1C(=O)C2CC(O)C(SC3CC4C(=O)N(C)C(=O)C4CC3O)CC2C1=O` (stereo not drawn) reads -1.16%; that for `COC(=O)c1sc(-c2ccc(C(C)(C)C)cc2)cc1NC(=O)/C=C/C(=O)O`, 34.5% (active); that for `CCOC(=O)c1ccc(NC(=S)Nc2cc(C)cc(C)n2)cc1`, -1.38%.
As to `CCc1ccc(C2=CC(=O)CC(C)(C)C2=O)cc1`, the activation was -1.61%.
The value for `Cc1cccc(C)c1NC(=O)COC(=O)c1c(C)nn(-c2ccccc2)c1C` was 2.07%.
The value for `Nc1nc2c(ncn2[C@@H]2O[C@H](C(=O)N[C@@H](Cc3ccccc3)C(=O)NCc3ccccc3)[C@@H](O)[C@H]2O)c(=O)[nH]1` was 1.27%.
The result for `Cc1ccc(S(=O)(=O)N2CC3C(=O)C[C@@H](c4ccccc4Cl)N(S(=O)(=O)c4ccc(C)cc4)C3CC2c2ccccc2)cc1` (stereo partly drawn) reads -1.39%; that for `CN[C@H]1C[C@H]2c3[nH]c4c(-c5ccccc5)cccc4c3CCN2C(=O)[C@H]1[C@H](C)O`, -5.37%; that for `O=C(Nc1nc2ccc([N+](=O)[O-])cc2s1)c1ccncc1`, 34.4% (active).
With `Cc1nc2c(OCc3ccc(Cl)cc3Cl)cccn2c1N(C)CC1CC1`, the activation was -3.96%.
The value for `Cc1ccc2nc(CN(C)C(=O)[C@@H](Cc3ccccc3)NC(=O)[C@H]3O[C@@H](n4ccc(=O)[nH]c4=O)[C@H](O)[C@@H]3O)[nH]c2c1` was -3.23%; that for `COc1cc(/C=C2/C(=O)ON=C2C)ccc1OCc1ccccc1F` was 48.1% (active).
The result for `O=C1/C(=C/c2cccs2)CCc2ccccc21` reads 24.6%.
